Data on 17 molecules can be found in PubChem BioAssay (EPA / NIEHS).

Calls of active or inactive are those of the source. Rule for the calls: active = hit-call score of the fitted dose curve at least 0.9, where 1 is the maximum; inactive = score below 0.9.

Common to all, as to settings: mRNA level, 48 h; actives raise or lower the signal
Read-out in assay [1]: NAD(P)H dehydrogenase [quinone] 1 (NQO1), NQO1 (gene 1728)
As to the kind of experiment: LTEA_HepaRG_NQO1: Life Technologies and Expression Analysis (LTEA) Assay for NAD(P)H dehydrogenase [quinone] 1 (NQO1) using HepaRG (AID 2283526). In outline: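 Differentiated HepaRG cells, plated 48 h and then switched to serum-free induction medium, were exposed in duplicate for 48 h to 8-point half-log concentrations up to 100 uM in 0.5% DMSO. mRNA measured by qRT-PCR, normalized to ACTB, GAPDH, POLR2A; bidirectional fit versus DMSO.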

Read-out in assay [2]: Nuclear factor erythroid 2-related factor 2 (Homo sapiens) (UniProt Q16236)
Briefly: LTEA_HepaRG_NFE2L2: Life Technologies and Expression Analysis (LTEA) Assay for Nuclear factor erythroid 2-related factor 2 (NFE2L2) Transcription Factor using HepaRG (AID 2283527).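 For outcome: TaqMan qRT-PCR transcript level normalised to ACTB GAPDH and POLR2A housekeeping genes.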 In outline: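 Differentiated human HepaRG cells in serum-free induction medium were exposed for 48 h to eight concentrations (top 100 uM, half-log dilutions, 0.5% DMSO), in duplicate. NFE2L2 mRNA was quantified by TaqMan qRT-PCR, normalized to ACTB, GAPDH and POLR2A, with bidirectional fitting versus DMSO.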

Read-out in assay [3]: succinate dehydrogenase complex iron sulfur subunit B (SDHB), SDHB (gene 6390)
Briefly: LTEA_HepaRG_SDHB: Life Technologies and Expression Analysis (LTEA) Assay for succinate dehydrogenase complex iron sulfur subunit B (SDHB) using HepaRG (AID 2283528). In outline: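 HepaRG cells (~100,000/well, plated 48 h) exposed in duplicate for 48 h in serum-free induction medium to 8-point half-log series from 100 uM in 0.5% DMSO; mRNA by qRT-PCR normalised to ACTB, GAPDH, POLR2A; bidirectional fit versus DMSO.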

Read-out in assay [4]: Signal transducer and activator of transcription 3 (Homo sapiens) (UniProt P40763)
As to the kind of experiment: LTEA_HepaRG_STAT3: Life Technologies and Expression Analysis (LTEA) Assay for Signal transducer and activator of transcription (STAT3) using HepaRG (AID 2283529). In outline:
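Differentiated human HepaRG cells in serum-free induction medium were exposed in duplicate for 48 h to eight half-log concentrations up to 100 uM in 0.5% DMSO. STAT3 mRNA was quantified by TaqMan qRT-PCR, normalized to ACTB, GAPDH and POLR2A, and fitted bidirectionally against DMSO.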

Read-out in assay [5]: solute carrier (SLCO1B1), SLCO1B1 (gene 10599)
As to the kind of experiment: LTEA_HepaRG_SLCO1B1: Life Technologies and Expression Analysis (LTEA) Assay for solute carrier (SLCO1B1) using HepaRG (AID 2283530). In outline:
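Human HepaRG cultures treated for 48 h with an eight-concentration half-log series topping at 100 uM; SLCO1B1 measured by qRT-PCR and fitted bidirectionally relative to DMSO.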

Read-out in assay [6]: sulfotransferase 2A1 (SULT2A1), SULT2A1 (gene 6822)
Briefly: LTEA_HepaRG_SULT2A1: Life Technologies and Expression Analysis (LTEA) Assay for sulfotransferase 2A1 (SULT2A1) using HepaRG (AID 2283531). In outline: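 Gene-expression endpoint in a human liver cell line: SULT2A1 mRNA change after 48 h chemical treatment, curves fitted in both directions relative to 0.5% DMSO vehicle. Concentrations spanned eight half-log steps from 100 uM.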

Read-out in assay [7]: Transforming Growth Factor (TGFA), TGFA (gene 7039)
Briefly: LTEA_HepaRG_TGFA: Life Technologies and Expression Analysis (LTEA) Assay for Transforming Growth Factor (TGFA) using HepaRG (AID 2283532). An outline of the steps: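 Differentiated human HepaRG cells, plated 48 h then switched to serum-free induction medium, were exposed in duplicate for 48 h to 8-point half-log series from 100 uM in 0.5% DMSO. TGFA mRNA measured by qRT-PCR, normalized to ACTB/GAPDH/POLR2A, bidirectional fit versus DMSO.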

Read-out in assay [8]: Transforming Growth Factor (TGFB1), TGFB1 (gene 7040)
Briefly: LTEA_HepaRG_TGFB1: Life Technologies and Expression Analysis (LTEA) Assay for Transforming Growth Factor (TGFB1) Transporter using HepaRG (AID 2283533). An outline of the steps: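 Eight-point concentration-response (max 100 uM, half-log) in HepaRG under serum-free induction conditions, 48 h. TGFB1 mRNA by qRT-PCR, housekeeping-normalized.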

Read-out in another assay: TIMP1, TIMP1 (gene 7076)
Briefly: LTEA_HepaRG_TIMP1: Life Technologies and Expression Analysis (LTEA) Assay for TIMP1 using HepaRG (AID 2283534).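 For outcome: TaqMan qRT-PCR signal normalized to ACTB GAPDH and POLR2A housekeeping genes.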 In outline: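 TIMP1 induction or repression in HepaRG cells after 48 h chemical exposure (eight concentrations, highest 100 uM), assessed by normalized qRT-PCR with bidirectional fitting to DMSO controls.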

Read-out in assay [9]: Tumor necrosis factor receptor 1 (TNFRSF1A), TNFRSF1A (gene 7132)
As to the kind of experiment: LTEA_HepaRG_TNFRSF1A: Life Technologies and Expression Analysis (LTEA) Assay for Tumor necrosis factor receptor 1 (TNFRSF1A) using HepaRG (AID 2283535). An outline of the steps: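 Assay uses 48 h chemical treatment of differentiated HepaRG monolayers, tested in duplicate at eight concentrations from 100 uM downward in 0.5% DMSO. mRNA is normalized to ACTB, GAPDH and POLR2A, with induction or suppression fitted relative to vehicle.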

Chain of Nuclear factor erythroid 2-related factor 2 (Homo sapiens) (Q16236 whole entry, looked up): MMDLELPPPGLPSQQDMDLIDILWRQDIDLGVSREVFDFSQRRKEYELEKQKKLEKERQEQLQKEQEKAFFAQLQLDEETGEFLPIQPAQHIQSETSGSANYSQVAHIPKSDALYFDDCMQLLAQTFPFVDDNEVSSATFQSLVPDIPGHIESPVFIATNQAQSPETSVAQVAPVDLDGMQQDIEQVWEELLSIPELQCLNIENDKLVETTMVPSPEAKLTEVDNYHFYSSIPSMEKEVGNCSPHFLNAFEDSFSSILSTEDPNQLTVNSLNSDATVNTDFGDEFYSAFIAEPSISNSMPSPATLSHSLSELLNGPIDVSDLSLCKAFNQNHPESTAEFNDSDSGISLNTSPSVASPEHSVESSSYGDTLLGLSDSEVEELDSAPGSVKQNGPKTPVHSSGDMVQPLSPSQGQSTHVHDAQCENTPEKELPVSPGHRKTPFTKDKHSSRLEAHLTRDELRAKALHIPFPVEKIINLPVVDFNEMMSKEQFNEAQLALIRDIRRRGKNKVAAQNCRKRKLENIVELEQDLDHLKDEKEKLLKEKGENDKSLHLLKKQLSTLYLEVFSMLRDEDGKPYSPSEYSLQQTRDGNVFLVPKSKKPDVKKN
Chain of Signal transducer and activator of transcription 3 (Homo sapiens) (P40763 whole entry, looked up): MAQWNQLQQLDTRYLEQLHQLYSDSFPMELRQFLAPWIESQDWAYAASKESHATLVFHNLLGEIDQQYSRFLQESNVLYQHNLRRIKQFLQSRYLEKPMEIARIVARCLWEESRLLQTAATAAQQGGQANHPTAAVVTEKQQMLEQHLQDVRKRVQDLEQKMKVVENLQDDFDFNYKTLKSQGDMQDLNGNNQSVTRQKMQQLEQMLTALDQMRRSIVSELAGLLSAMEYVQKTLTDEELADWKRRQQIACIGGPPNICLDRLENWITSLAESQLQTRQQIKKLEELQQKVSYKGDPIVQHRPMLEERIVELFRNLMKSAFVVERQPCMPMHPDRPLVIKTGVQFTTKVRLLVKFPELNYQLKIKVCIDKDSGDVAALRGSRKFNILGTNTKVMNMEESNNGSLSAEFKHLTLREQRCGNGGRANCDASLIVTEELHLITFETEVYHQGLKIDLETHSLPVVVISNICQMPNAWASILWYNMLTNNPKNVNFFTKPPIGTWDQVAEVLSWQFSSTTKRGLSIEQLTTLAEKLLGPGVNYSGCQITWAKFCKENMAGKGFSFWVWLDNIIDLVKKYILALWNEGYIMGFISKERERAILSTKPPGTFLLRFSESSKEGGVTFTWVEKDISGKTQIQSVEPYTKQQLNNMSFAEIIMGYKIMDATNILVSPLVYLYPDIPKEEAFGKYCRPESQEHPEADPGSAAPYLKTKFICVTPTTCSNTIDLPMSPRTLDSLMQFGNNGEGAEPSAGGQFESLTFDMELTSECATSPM

In the case of `CCCCN1C(=O)[C@@H]([C@H](O)C2CCCCC2)NC(=O)C12CCN(Cc1ccc(Oc3ccc(C(=O)O)cc3)cc1)CC2`, the AC50 (in general, the concentration at which the activity in the assay is half-maximal) in [1] is 4.6 µM (active); in assay [2] it was 2 µM (active); in assay [3] it was 1.56 µM (active); in [4], 3.21 µM (active); in [5] it was 1.92 µM (active); in assay [6], 3.91 µM (active). Moreover, the figures for the AC50 in [8] and in assay [9] were 0.34 µM (active) and 6.08 µM (active), respectively. Also, the outcome in assay [7] was “inactive”; with TIMP1, TIMP1 (gene 7076), “inactive”.

For the molecule `c1ccc2cc3ccccc3cc2c1`, the call in [1], in assay [2], in [3], in assay [4], in assay [5] and in [6] was inactive. Further, the outcome in [7] was “inactive”; in assay [8] it was “inactive”; in the assay with TIMP1, TIMP1 (gene 7076), “inactive”; in [9], “inactive”.

Regarding `O=C(O)c1cccc(C(=O)O)c1`, the molecule was called inactive in [1], in assay [2], in assay [3], in [4], in assay [5] and in assay [6]. For the same molecule, the outcome in assay [7] is “inactive”; with TIMP1, TIMP1 (gene 7076), “inactive”; in assay [9], “inactive”.

In the case of `COS(C)(=O)=O`, the molecule was called inactive in [1], in assay [2], in assay [3], in [4], in assay [5] and in [6]. Also, the outcome was “inactive” in [7]; “inactive” in assay [8]; “inactive” with TIMP1, TIMP1 (gene 7076); “inactive” in assay [9].

Regarding `O=C(O)[C@H](O)[C@@H](O)C(=O)O`, the molecule was called inactive in [1], in assay [2], in assay [3], in assay [4], in [5] and in assay [6]. The outcome was “inactive” in [7]; “inactive” in assay [8]; “inactive” in the assay with TIMP1, TIMP1 (gene 7076); “inactive” in [9].

Regarding `NNC(=O)c1ccncc1`, the result in assay [1], in [2], in [3], in assay [4], in assay [5] and in [6] was inactive. Also, the outcome was “inactive” in assay [7]; “inactive” in assay [8]; “inactive” with TIMP1, TIMP1 (gene 7076); “inactive” in [9].

Turning to `O=C(O)c1cccc(C[C@@H]2COc3ccc(OCc4nc5cc(F)ccc5s4)cc3[C@@H]2O)c1`, the outcome in [1], in [2], in assay [3], in assay [4], in [6] and in assay [7] was inactive. The outcome in [8] is “inactive”; in the assay with TIMP1, TIMP1 (gene 7076) it was “inactive”; in assay [9], “inactive”. In assay [5], the AC50 was 92.3 µM (active).

Consider `CCN(CC)C(=S)SSC(=S)N(CC)CC`, for which the call in assay [1], in assay [2], in assay [3], in [4], in assay [5] and in assay [7] was inactive. The outcome in assay [8] is “inactive”; with TIMP1, TIMP1 (gene 7076), “inactive”; in assay [9], “inactive”.

Take `Cn1c(=O)c2[nH]cnc2n(C)c1=O`: the outcome in assay [1], in assay [2], in assay [3], in assay [4], in assay [6] and in assay [7] was inactive. For the same molecule, the outcome is “inactive” in [8] and “inactive” with TIMP1, TIMP1 (gene 7076). Moreover, in [9], the half-maximal activity concentration (AC50) was 0.276 µM (active).

Regarding `CCCCCCCCN(C)C`, the result in [1], in assay [2], in assay [3], in [4], in assay [5] and in assay [6] was inactive. Besides, the outcome in [7] was “inactive”; in assay [8], “inactive”; with TIMP1, TIMP1 (gene 7076), “inactive”; in assay [9], “inactive”.

For the molecule `O=S(=O)(O)c1ccc(N=Nc2c(O)ccc3cc(S(=O)(=O)O)ccc23)cc1`, the result in assay [1], in assay [2], in assay [3], in assay [4], in [5] and in assay [6] was inactive. Besides, the outcome in assay [7] was “inactive”; in assay [8] it was “inactive”; with TIMP1, TIMP1 (gene 7076) it was “inactive”; in [9], “inactive”.

With `c1ccc2c(c1)-c1cccc3c1c-2cc1ccccc13`, the outcome in assay [1], in [2] and in assay [8] was inactive. For the same molecule, the AC50 in assay [3] is 11.4 µM (active); in assay [4] it was 6.57 µM (active); in [5], 13.7 µM (active); in [6] it was 16.8 µM (active); in [7], 7.13 µM (active); in the assay with TIMP1, TIMP1 (gene 7076) it was 4.93 µM (active). The half-maximal activity concentration (AC50) in [9] was 14.7 µM (active).

For the molecule `C=CCc1cc(S(=O)(=O)c2ccc(O)c(CC=C)c2)ccc1O`, the result in assay [1], in assay [2], in assay [3], in assay [4], in assay [7] and in [8] was inactive. The outcome in the assay with TIMP1, TIMP1 (gene 7076) is “inactive”; in [9] it was “inactive”. The figures for the AC50 in assay [5] and in [6] were 85.4 µM (active) and 81.2 µM (active), respectively.

For `CCCCCCCCCC`, the molecule was classed as inactive in [1], in assay [2], in [3], in [4], in [5] and in assay [6]. In addition, the outcome in [7] was “inactive”; in assay [8], “inactive”; in the assay with TIMP1, TIMP1 (gene 7076) it was “inactive”; in assay [9], “inactive”.

On to `CCOC(N)=O`, for which the result in assay [1], in assay [2], in assay [3], in assay [4], in assay [5] and in assay [6] was inactive. Moreover, the outcome in [7] is “inactive”; in [8], “inactive”; with TIMP1, TIMP1 (gene 7076), “inactive”; in [9], “inactive”.

For `CCn1nc(C)c2c1C(=O)NCC(c1ccc(O)cc1)=N2`, the molecule was classed as inactive in assay [1], in assay [2], in [3], in assay [4], in assay [5] and in [6]. Besides, the outcome in [7] is “inactive”; in assay [8], “inactive”; in the assay with TIMP1, TIMP1 (gene 7076), “inactive”; in assay [9] it was “inactive”.

As for `NC(=O)N1c2ccccc2C=Cc2ccccc21`, the result in assay [1], in assay [2], in [3], in assay [4], in [5] and in [6] was inactive. For the same molecule, the outcome was “inactive” in assay [7]; “inactive” in assay [8]; “inactive” with TIMP1, TIMP1 (gene 7076); “inactive” in assay [9].
